Test results reported in paper PMC4336329 (PLoS ONE, 2015).
About 14,000 (4.5%) of roughly 310,000 compounds showed an effect of 50% or more. Effects have a minus sign here. The list comes from a sample in which strong results are over-represented; it also holds similar structures and randomly drawn compounds.

biological target: human ether-à-go-go-related gene (hERG) potassium channel (human, UniProt Q12809); test: primary screen, population patch clamp on CHO cells stably expressing hERG; higher = less effect of the substance
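Note: peak tail current of the secondary pulse compared with the same well before compound.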

human ether-à-go-go-related gene (hERG) potassium channel, sequence (Q12809 whole entry, looked up): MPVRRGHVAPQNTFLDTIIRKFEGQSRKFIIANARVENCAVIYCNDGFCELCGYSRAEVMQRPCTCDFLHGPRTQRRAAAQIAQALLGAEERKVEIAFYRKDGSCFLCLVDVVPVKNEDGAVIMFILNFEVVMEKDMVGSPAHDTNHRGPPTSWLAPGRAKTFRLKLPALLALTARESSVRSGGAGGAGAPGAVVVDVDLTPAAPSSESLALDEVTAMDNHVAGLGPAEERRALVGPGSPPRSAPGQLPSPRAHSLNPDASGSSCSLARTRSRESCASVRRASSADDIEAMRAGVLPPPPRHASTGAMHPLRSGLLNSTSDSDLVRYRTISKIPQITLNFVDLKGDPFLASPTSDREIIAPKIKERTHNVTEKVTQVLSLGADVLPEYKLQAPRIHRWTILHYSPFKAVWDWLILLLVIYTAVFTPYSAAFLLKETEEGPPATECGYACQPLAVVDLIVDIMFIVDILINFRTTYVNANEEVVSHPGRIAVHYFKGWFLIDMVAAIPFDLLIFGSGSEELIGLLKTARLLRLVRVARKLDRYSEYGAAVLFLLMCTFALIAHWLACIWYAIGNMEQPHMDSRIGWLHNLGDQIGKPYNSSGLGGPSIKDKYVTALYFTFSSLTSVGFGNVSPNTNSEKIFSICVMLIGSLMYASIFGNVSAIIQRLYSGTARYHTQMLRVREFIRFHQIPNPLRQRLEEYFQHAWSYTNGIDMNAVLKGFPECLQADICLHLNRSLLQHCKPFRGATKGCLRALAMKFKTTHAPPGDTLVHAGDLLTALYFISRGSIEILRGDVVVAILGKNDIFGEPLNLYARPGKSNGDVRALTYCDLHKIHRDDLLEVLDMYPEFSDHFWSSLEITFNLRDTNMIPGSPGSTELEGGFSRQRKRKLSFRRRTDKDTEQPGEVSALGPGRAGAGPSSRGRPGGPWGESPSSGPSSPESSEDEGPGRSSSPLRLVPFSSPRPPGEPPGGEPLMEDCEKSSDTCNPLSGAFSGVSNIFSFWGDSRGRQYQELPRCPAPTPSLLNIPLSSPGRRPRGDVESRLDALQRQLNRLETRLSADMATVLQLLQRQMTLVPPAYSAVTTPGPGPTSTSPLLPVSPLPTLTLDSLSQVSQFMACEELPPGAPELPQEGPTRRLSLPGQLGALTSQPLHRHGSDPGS

SMILES	hERG current change (%, negative = inhibition) at 10uM [%]
O=c1oc2ccccc2c(O)c1C=Nc1cccnc1	12.2
CNC(=O)c1c(NC(=O)c2ccc(S(=O)(=O)N3CCCCC3)cc2)sc2c1CCN(C(C)C)C2	-65.8
CN(C)CCCN(C(=O)c1cc(-c2cccs2)nc2ccccc12)c1nc2c(F)cccc2s1.Cl	-48.8
Cc1ccc(C(=O)C2CCN(CC(=O)N3CCN(c4ccc(F)cc4)CC3)CC2)cc1	-73.7
Cn1cc(CN2CCC(N3CCNC(=O)CC3)CC2)c(-c2ccccc2F)n1	8.43
O=C(Nn1c(-c2ccc(Br)cc2)nc2ccccc2c1=O)c1ccncc1	20.2
CCOC(=O)c1cc2c(=O)n3cccc(C)c3nc2n(Cc2ccco2)c1=NC(=O)c1ccccc1	-37.2
COc1ccc(NC(=O)CC2SC(=N)N(c3ccccc3)C2=O)c(OC)c1 (stereo not drawn)	29.4
Cc1oc(-c2ccccc2F)nc1CN1CCC(C(=O)NCc2ccco2)CC1	-38
Cn1c(CCC(=O)OCC(=O)Nc2ccc(Oc3ccccc3)cc2)nc(=O)c2ccccc21	-53.3
Cc1ccc2c(c1)NC(=O)C(CC(=O)NCCCN1CCN(c3cc(C)ccc3C)CC1)O2 (stereo not drawn)	-61.4
Cc1ccc(NC(=O)C2=C(C(=O)O)CCCC2)cc1F	7.33
O=[N+]([O-])c1ccc(CN2CCN(c3ccc([N+](=O)[O-])cc3)CC2)cc1	-74.1
COc1ccc(Cl)cc1S(=O)(=O)Oc1ccc(NC(C)=O)cc1	-51.7
COc1ccc(CCn2c(=N)c(C(=O)NC3CCCCC3)cc3c(=O)n4ccccc4nc32)cc1	-79.4
Cc1cccc(NC(=O)CN2CCCCCC2)c1	7.69
CNC(=O)c1c(NC(=O)c2ccc(S(=O)(=O)N3CCCC3)cc2)sc2c1CCN(C(C)C)C2	2.7
Cc1ccc(NC(=O)Nc2c(Cl)cccc2Cl)cn1	14
Fc1ccc(CNc2nc(-c3cccnc3)nc3ccccc23)cc1	-50.4
O=C(Nc1ccccc1)C1CCN(C(=O)c2ccc(Br)cc2)CC1	-59.3
CC1(C)CC(O)CC(C)(C)N1CC(O)COCc1ccccc1 (stereo not drawn)	11.7
COc1ccc(CNCCCO)cc1OC	4.57
O=C(c1cc(COc2ccc(F)cc2Cl)on1)N1CCSCC1	-4.58

SMILES	hERG current change (%, negative = inhibition) at 10uM [%]
O=C(c1cccn2c(=O)c3ccccc3nc12)N1CCC2(CC1)OCCO2	5.98
O=C(Nc1ccccn1)C1(c2ccccc2)CCCC1	-3.92
Cc1ccc(S(=O)(=O)N(CC(=O)O)Cc2ccccc2F)cc1	3.18
O=C(CCCCn1c(=O)c2ccccc2n(CC(=O)NC2CCCC2)c1=O)NCc1ccco1	-15.6
Cn1c(=O)[nH]c(=O)c2c1nc(N1CCN(Cc3ccccc3)CC1)n2CCSc1ncccn1	-25.7
C/C(=N\NC(=O)COc1ccccc1-c1ccccc1)c1ccccn1	-6.93
C/C(=N\NS(=O)(=O)c1ccc(C)c([N+](=O)[O-])c1)c1cc2ccccc2o1	-9.98
COc1ccc(OCCOCCN2CCN(C)CC2)cc1.O=C(O)C(=O)O	-6.29
CN1CCN(c2nc(-c3ccco3)cc(C(F)(F)F)n2)CC1	-62.8
C/C(=N\Nc1cc(N2CCOCC2)nc(C)n1)c1cccc([N+](=O)[O-])c1	-60.4
Clc1ccccc1-c1nnc(-c2ccccc2Cl)o1	-2.56
CCC1=NN2C(=N)/C(=C\c3cccn3-c3ccc(C)c(C)c3)C(=O)N=C2S1	-6.32
CN(CCc1ccccn1)Cc1ccc(Cl)c(Cl)c1	-36.3
O=C(c1ccc(CN2CCc3ccccc3C2)cc1)N1CCCCC1	-9.72
Cn1c(SCC(=O)N2CCCC2=O)nc2ccccc21	28.2
CCCCc1ccc(NC(=O)CC(C)C)cc1	-6.78
COc1ccc(C(=O)N(Cc2nc(-c3ccc(C)cc3)no2)C(C)C)cc1OC	-31.4
C=CCn1c(SCC(=O)Nc2cccc(S(=O)(=O)N(C)c3ccccc3)c2)nnc1C1CC1	-69.8
c1ccc(N2CCN(Cc3cnc(N4CCOCC4)s3)CC2)cc1	29.4
O=C(Nc1nnc(-c2ccc3c(c2)CCCC3)o1)C1CCCCC1	4.3
Cc1cccc2sc(N(CCCN(C)C)C(=O)c3ccc(Cl)s3)nc12.Cl	-69.7
O=C(O)/C(=C\c1c(C(=O)O)[nH]c2cc(Cl)cc(Cl)c12)c1ccccc1	13.3
CCCC(C)NC(=O)C1CC(=O)N(CCc2ccc(F)cc2)C1 (stereo not drawn)	9.07

SMILES	hERG current change (%, negative = inhibition) at 10uM [%]
COCCN(C(=O)CNC(=O)c1ccco1)C(C(=O)NC1CCCCC1)c1cccnc1 (stereo not drawn)	20.1
Cc1ccc(N(CC(=O)NCc2ccccc2)C(=O)CCC(=O)Nc2ccccn2)cc1C	16.4
Cc1ccc(-c2nc(C#N)c(NCc3ccco3)o2)cc1	-0.709
Cc1ccc(-n2nc(C(=O)N3CCOCC3)cc2-c2ccc(Cl)cc2)cc1	-83.3
CNC(=O)c1nc(C)n(-c2ccc([N+](=O)[O-])cc2)n1	-3.99
COC(=O)c1[nH]c2ccc(Br)cc2c1NC(=O)CN1CCN(C2CCCCC2)CC1	-78.7
Cc1cc(C)n2nc(NCc3ccccc3)nc2n1	-9.34
COCCN(Cc1cc2cc3c(cc2nc1Cl)OCO3)C(=O)c1cccc(C)c1	-64.3
Cc1cc(-c2nn(-c3ccccc3F)cc2CN2CCCC(CO)C2)c(C)s1 (stereo not drawn)	-7.33
C/C(=N\NC(=O)c1ccco1)c1ccc(NC(=O)c2cccs2)cc1	5.09
N#Cc1nc(-c2cccs2)oc1NCc1ccco1	-5.22
O=C(CCCN1C(=O)c2ccccc2C1=O)Nc1cccnc1	-2.46
Clc1ccc(CN2CCN(c3ncccn3)CC2)cc1	-4.03
Cn1c(Br)nc2c1c(=O)n(CC(O)COc1ccccc1)c(=O)n2C (stereo not drawn)	-1.54
CC(C)C1CC(CCNCc2ccc(N(C)C)cc2)(c2ccccc2)CCO1 (stereo not drawn)	-24.6
COc1ccc(N2CCN(C(=O)CCS(=O)(=O)c3cccc4nsnc34)CC2)cc1	-23.9
CCOC(=O)C1(C)C=C(Nc2ccccc2)C(=O)N1c1ccccc1 (stereo not drawn)	25.7
COc1ccccc1NS(=O)(=O)c1ccc(O)cc1	1.44
CCOC(=O)c1c(-c2ccc(C)o2)csc1N	20.5
COC(=O)c1ccc(NC(=O)CCc2nnc3ccc(NCc4ccco4)nn23)cc1	18.4
Cc1ccc(C)c(NC(=O)CSc2nnc(CCNC(=O)OC(C)(C)C)o2)c1	-12.3
COC(=O)c1sccc1NC(=O)Nc1ccc(OC)cc1OC	-20.3
CN(Cc1ccccc1)C(=O)C1CCCN(Cc2cccc(Cl)c2)C1.O=C(O)C(=O)O (stereo not drawn)	-23.5

SMILES	hERG current change (%, negative = inhibition) at 10uM [%]
CCc1nc2ccc(C(=O)NCCCN3CCN(c4ccccc4F)CC3)cc2nc1CC	-49.8
CN(C)CCCNc1c2c(nc3cc(-c4cccc(F)c4)nn13)CCC2	-69.1
Cc1cccc2c(=O)oc(-c3ccccc3Cl)nc12	14.2
CSCCC(=O)N1CCCC(N2CCN(c3cccc(C(F)(F)F)c3)CC2)C1 (stereo not drawn)	-40.4
CCc1nc(SCC(=O)Nc2nnc(CC)s2)c2c(=O)n(C)c(=O)n(C)c2n1	4.23
Cl.c1ccc(CC2=NCCN2)cc1	7.57
Cc1ccc2nc(SCC(=O)c3ccccc3)nc(=O)n2c1	-10.1
O=C(Nc1ccccc1)C1CCN(C(=O)c2ccccc2)CC1	4.62
Cc1ccc(NC(=O)Cn2c(/C=C/c3ccccc3)nc3ccccc32)cc1C	-0.723
CCCCCn1c(=O)[nH]c2cc(C(=O)NCCCN3CCCCC3)ccc2c1=O	-33.5
C/C(=N\NC(=O)CNC(=O)c1ccc2c(c1)OCCO2)c1ccco1	10.7
COc1cccc(C(=O)NCc2cccnc2)c1	1.54
Cc1cc(O)c(-c2n[nH]c3c2C(c2cccc(O)c2)N(Cc2cccnc2)C3=O)cc1Cl (stereo not drawn)	11.4
O=C(c1ccco1)N1CCN(C(c2ccc(F)cc2)c2nnnn2CC2CCCO2)CC1 (stereo not drawn)	-13.7
Cc1cc(OCCCN2CCCC2)ccc1Cl	-42.9
COc1ccccc1CNC(=O)Cn1nnc(-c2ccncc2)n1	1.05
Cc1cccc(CN2CCC(C(=O)Nc3cccc(-c4cccc(F)c4)c3)CC2)n1	-74
CCCCCN1C=CC=C/C1=C\C=C(C#N)C#N	-70.9
C=CCSc1nnc(-c2sc(-c3ccccc3)nc2C)n1C	-33.6
COc1ccc(/C=C/C2=CCN(Cc3ccc(OC)cc3)CC2)cc1.Cl	-72.3
CCc1ccccc1N(C(=O)Cn1nnc2ccccc21)C(C(=O)NCCOC)c1ccco1 (stereo not drawn)	-7.99
